Data from the supplement of paper PMC11001985.

compound: C#CCNC(=O)CCSSCCC(=O)NCCc1ccc(C=O)c(C=O)c1; assay: lysine labeling ratio R10:1 (500 µM / 50 µM probe), SILAC-ABPP in living cells; higher = lower intrinsic lysine reactivity toward the probe, active = 2 or less; conditions: HeLa; probe concentrations 500 vs 50 µM
Method in brief: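 SILAC light and heavy living HeLa cells in PBS at room temperature were labelled with 50 µM or 500 µM of an alkyne-tagged, disulfide-linked lysine probe, with forward and reverse label swaps. Mixed lysates were clicked to biotin-azide, trypsin-digested, captured on neutravidin, DTT-released, alkylated and analysed by LC-MS/MS on a TIMS-TOF Pro. R is the filtered median high-probe/low-probe MS1 peptide ratio per lysine, then the median across forward and reverse replicates. Ratios are capped at 20.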

UniProt O75054, sequence (O75054 whole entry): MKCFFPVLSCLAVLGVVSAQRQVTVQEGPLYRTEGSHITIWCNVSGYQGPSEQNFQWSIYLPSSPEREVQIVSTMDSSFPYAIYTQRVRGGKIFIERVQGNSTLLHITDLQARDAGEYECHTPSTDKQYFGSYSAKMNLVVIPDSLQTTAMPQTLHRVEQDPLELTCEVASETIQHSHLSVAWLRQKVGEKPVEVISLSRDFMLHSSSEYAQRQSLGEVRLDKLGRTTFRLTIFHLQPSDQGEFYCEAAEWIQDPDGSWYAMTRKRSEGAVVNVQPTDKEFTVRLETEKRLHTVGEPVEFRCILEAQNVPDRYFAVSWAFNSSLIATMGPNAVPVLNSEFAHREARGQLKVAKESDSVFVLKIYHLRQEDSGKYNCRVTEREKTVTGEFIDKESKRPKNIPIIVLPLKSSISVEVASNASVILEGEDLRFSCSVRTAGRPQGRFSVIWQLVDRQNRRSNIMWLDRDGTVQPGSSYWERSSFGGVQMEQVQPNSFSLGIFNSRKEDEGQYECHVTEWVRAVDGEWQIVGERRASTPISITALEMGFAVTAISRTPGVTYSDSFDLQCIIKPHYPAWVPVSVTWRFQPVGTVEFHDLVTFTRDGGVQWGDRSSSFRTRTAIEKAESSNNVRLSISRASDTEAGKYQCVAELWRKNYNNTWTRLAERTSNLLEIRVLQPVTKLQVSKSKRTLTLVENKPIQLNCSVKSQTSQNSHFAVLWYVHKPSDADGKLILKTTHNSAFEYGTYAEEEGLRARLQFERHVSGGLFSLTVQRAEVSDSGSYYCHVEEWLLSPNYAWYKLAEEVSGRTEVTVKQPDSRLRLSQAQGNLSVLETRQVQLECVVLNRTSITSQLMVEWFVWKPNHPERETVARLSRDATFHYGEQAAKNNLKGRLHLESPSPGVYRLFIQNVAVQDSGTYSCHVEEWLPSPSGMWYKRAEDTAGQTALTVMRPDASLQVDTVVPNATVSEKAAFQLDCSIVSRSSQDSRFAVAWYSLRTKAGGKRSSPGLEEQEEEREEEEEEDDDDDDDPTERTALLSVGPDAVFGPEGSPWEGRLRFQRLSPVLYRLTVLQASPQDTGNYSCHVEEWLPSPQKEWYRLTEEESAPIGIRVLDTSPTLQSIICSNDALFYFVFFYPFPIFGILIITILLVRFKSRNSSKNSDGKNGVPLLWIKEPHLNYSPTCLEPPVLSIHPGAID
UniProt P21333, sequence (P21333 whole entry): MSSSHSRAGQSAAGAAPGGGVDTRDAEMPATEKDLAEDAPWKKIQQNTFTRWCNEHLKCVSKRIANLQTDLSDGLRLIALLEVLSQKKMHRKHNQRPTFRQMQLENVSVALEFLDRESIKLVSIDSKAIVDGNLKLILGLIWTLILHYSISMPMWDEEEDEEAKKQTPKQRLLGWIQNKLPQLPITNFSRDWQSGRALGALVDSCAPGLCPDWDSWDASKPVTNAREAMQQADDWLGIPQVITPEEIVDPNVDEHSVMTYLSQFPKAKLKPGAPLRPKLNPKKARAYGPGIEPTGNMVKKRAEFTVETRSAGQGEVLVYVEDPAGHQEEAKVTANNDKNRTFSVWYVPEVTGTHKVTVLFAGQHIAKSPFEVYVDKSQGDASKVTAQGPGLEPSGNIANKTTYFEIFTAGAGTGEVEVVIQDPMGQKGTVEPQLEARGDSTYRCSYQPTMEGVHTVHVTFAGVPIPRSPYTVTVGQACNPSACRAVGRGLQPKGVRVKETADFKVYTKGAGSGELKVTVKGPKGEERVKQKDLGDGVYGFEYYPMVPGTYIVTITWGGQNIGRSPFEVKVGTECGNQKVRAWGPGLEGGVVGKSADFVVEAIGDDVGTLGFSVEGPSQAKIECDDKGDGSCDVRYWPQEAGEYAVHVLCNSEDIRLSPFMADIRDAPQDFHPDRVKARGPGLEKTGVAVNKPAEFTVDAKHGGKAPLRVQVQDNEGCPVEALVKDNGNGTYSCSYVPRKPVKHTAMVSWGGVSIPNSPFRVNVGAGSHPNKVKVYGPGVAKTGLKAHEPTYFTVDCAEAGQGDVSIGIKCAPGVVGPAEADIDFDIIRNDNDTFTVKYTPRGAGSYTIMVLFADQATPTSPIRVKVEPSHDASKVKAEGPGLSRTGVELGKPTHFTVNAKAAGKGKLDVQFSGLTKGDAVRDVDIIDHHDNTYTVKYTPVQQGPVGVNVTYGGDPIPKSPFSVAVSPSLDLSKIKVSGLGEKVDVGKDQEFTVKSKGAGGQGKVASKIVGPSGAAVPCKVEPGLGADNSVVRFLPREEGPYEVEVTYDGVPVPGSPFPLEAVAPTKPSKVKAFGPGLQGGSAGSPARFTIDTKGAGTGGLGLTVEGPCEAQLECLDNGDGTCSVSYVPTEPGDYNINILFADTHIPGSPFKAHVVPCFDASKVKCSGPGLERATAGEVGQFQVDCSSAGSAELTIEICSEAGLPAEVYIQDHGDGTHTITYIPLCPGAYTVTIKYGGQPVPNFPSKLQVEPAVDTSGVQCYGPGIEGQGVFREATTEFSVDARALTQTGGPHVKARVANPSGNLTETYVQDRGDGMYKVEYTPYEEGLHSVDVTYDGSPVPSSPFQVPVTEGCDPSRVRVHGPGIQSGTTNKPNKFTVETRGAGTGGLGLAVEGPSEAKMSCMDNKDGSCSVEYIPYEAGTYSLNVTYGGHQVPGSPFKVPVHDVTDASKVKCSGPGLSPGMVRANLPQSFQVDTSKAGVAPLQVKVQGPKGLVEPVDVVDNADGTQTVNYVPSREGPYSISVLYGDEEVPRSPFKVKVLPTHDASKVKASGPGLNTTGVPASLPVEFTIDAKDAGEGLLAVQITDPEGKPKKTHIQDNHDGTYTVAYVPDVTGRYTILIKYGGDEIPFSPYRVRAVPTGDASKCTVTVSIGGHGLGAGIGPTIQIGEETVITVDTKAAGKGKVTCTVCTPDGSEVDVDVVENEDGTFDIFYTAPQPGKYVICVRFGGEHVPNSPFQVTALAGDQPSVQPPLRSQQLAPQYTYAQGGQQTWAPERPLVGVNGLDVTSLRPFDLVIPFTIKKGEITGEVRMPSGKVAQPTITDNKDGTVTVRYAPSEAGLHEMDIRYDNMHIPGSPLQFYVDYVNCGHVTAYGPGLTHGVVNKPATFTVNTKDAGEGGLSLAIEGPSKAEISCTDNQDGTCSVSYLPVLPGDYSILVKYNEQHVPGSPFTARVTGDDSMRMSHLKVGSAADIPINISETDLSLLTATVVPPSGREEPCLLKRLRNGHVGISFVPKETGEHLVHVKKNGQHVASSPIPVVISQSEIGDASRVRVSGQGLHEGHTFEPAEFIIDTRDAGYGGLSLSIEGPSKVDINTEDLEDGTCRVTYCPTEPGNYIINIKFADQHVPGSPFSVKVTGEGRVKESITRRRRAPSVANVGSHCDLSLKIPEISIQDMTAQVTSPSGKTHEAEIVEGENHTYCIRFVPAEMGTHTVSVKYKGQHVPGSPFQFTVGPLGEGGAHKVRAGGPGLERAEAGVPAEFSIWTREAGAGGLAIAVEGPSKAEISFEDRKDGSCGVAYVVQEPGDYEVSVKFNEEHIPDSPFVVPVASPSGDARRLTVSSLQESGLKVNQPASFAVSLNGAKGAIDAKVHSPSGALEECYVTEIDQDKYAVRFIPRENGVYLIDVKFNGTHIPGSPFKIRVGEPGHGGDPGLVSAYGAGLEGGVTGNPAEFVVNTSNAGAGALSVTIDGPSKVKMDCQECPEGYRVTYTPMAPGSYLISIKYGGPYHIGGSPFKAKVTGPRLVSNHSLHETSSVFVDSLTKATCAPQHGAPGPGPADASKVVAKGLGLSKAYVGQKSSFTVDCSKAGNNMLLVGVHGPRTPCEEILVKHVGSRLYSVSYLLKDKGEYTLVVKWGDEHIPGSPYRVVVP
UniProt P78371, sequence (P78371 whole entry): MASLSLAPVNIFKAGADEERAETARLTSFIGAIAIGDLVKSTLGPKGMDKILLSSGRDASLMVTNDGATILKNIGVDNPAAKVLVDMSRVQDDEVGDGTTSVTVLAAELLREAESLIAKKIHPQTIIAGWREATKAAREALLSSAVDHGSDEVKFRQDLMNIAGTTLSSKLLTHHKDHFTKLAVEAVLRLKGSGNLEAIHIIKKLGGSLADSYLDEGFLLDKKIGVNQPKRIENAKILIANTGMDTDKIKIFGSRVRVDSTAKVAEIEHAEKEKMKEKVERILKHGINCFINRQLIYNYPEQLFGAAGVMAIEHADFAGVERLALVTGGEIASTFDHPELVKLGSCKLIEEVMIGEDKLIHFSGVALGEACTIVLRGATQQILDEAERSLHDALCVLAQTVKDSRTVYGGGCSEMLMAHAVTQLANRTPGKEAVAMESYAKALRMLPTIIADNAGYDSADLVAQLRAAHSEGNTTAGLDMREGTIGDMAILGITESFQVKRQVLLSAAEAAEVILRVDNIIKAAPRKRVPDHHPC
UniProt P05067, sequence (P05067 whole entry): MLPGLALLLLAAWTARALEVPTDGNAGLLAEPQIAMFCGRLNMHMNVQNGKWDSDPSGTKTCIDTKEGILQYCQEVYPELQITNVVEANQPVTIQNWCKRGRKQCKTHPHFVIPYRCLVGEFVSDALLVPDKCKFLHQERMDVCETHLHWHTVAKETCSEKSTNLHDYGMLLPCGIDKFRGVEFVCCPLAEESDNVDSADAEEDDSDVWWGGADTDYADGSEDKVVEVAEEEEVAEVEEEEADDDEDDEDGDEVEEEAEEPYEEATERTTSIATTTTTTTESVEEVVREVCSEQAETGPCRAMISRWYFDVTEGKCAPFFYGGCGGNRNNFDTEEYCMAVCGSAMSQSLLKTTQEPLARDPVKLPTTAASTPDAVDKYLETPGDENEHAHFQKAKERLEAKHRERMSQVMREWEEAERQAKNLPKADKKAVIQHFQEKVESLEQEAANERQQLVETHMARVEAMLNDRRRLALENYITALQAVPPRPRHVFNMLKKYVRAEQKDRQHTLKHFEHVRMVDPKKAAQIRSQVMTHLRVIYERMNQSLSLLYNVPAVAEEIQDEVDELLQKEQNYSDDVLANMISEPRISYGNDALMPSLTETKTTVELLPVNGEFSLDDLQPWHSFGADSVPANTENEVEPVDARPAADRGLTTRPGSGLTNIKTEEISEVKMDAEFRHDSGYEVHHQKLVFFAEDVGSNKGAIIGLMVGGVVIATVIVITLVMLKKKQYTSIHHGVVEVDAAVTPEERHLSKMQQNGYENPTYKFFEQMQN

Lysine labeling ratio R10:1, active:
TMEM30A (lysine site: K279) (UniProt Q9NV96) 1.73
CCT2 (lysine site: K441) (UniProt P78371) 1.98
LPL (lysine site: K265) (UniProt P06858) 1.86
PTPRB (lysine site: K718) (UniProt P23467) 1.5
RPS19 (lysine site: K144) (UniProt P39019) 1.75
ACTR3 (lysine site: K348) (UniProt P61158) 1.4
HM13 (lysine site: K61) (UniProt Q8TCT9) 1.69
THBS1 (lysine site: K919) (UniProt P07996) 1.72
IGSF3 (lysine site: K642) (UniProt O75054) 1.12
FRAS1 (lysine site: K1158) (UniProt Q86XX4) 1.34
CD109 (lysine site: K952) (UniProt Q6YHK3) 0.643
UniProt O15354 (lysine site: K405) 1.9
EGFR (lysine site: K487) (UniProt P00533) 1.61

Lysine labeling ratio R10:1, inactive:
DSG2 (lysine site: K561) (UniProt Q14126) 6.57
AKR1B1 (lysine site: K263) (UniProt P15121) 8.32
IGSF3 (lysine site: K373) (UniProt O75054) 3.12
UniProt Q9UHI8 (lysine site: K619) 2.67
CACNA2D1 (lysine site: K146) (UniProt P54289) 5.1
MYH9 (lysine site: K856) (UniProt P35579) 2.68
LDLR (lysine site: K782) (UniProt P01130) 3.22
UniProt P26639 (lysine site: K243) 3.1
UniProt P61160 (lysine site: K253) 3.35
FLNA (lysine site: K837) (UniProt P21333) 4.31
ECE1 (lysine site: K676) (UniProt P42892) 3.15
SERPINH1 (lysine site: K94) (UniProt P50454) 3.29
UniProt Q16629 (lysine site: K24) 3
SPTBN1 (lysine site: K497) (UniProt Q01082) 2.59
UniProt Q9Y653 (lysine site: K107) 2.31
PTGFRN (lysine site: K763) (UniProt Q9P2B2) 4.93
FLNB (lysine site: K1005) (UniProt O75369) 4.49
APP (lysine site: K521) (UniProt P05067) 5.65
UniProt P02533 (lysine site: K328) 11.3
UniProt P61978 (lysine site: K179) 3.68
HNRNPM (lysine site: K69) (UniProt P52272) 3.38
RPL28 (lysine site: K84) (UniProt P46779) 2.27
UniProt Q9NY47 (lysine site: K270) 2.85
FN1 (lysine site: K486) (UniProt P02751) 2.59
PRCP (lysine site: K228) (UniProt P42785) 2.59
UniProt P60660 (lysine site: K81) 3.44
ITGAV (lysine site: K233) (UniProt P06756) 2.51
